# Records with an inconclusive call do not appear. A call without a number means that no potency is given here. The source made the active and inactive calls. Calls follow the shape of the dose curve; as a rule, active = well fitted inhibition curve with a large enough effect; inconclusive = small, poorly fitted or top-dose-only effect; inactive = no such curve, though single readings can be large or run the other way.
# Test: HTS Assay for Allosteric Antagonists of the Human D2 Dopamine Receptor: Hit Validation in HTRF (AID 624455);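 also: stable D1 dopamine receptor cell line scored for blocking the D1 response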
# Conditions: Cells stably expressing D1 dopamine receptor, inhibition mode; series mostly up to 46.1 µM
# Description: Dopamine receptors (DARs) are involved in the etiology and/or therapy of a number of neuropsychiatric and endocrine disorders. For instance, all receptor-based antiparkinsonian drugs work via stimulating the D2 DAR subtype whereas all FDA-approved antipsychotic agents are antagonists of this receptor. […] There are three different types of allosteric modulators that we are seeking, two of which will stimulate or augment receptor signaling, allosteric agonists and potentiators, while the third, allosteric antagonists, will attenuate receptor signaling. The present primary screening assay measures compound antagonism after an EC80 addition of dopamine by tracking calcium flux in a […], inducible Hek293 Trex D2 cell line. This assay measures activity of the hits in the D1 HTRF assay.
# NIH Chemical Genomics Center [NCGC]
# NIH Molecular Libraries Probe Centers Network [MLPCN]
# Assay Submitter (PI): David Sibley
# Cells stably expressing the D1 dopamine receptor will be run in an HTRF assay and compounds will be examined for the ability to inhibit the D1 mediated response.
row,Compound,Potency
1,CCc1cccc(N(C)C(N)=Nc2cccc3ccccc23)c1,inactive
2,CNC1(C)C2CCC(C2)C1(C)C (stereo not given),inactive
3,CO[C@@]1(NC(=O)CSCC#N)C(=O)N2C(C(=O)O)=C(CSc3nnnn3C)CS[C@@H]21,inactive
4,Brc1c(NC2=NCCN2)ccc2nccnc12,inactive
5,c1cc(CN2CCCCC2)cc(OCCCNc2nc3ccccc3s2)c1,inactive
6,NS(=O)(=O)c1cc2c(cc1Cl)NC(C1CC3C=CC1C3)NS2(=O)=O (stereo not given),inactive
7,COc1cc(Cc2cnc(N)nc2N)cc(OC)c1OC,inactive
8,Nc1nc(N)c2nc(-c3ccccc3)c(N)nc2n1,inactive
9,CC(=O)[C@@]1(O)CC[C@H]2[C@@H]3CCC4=CC(=O)CC[C@]4(C)[C@H]3CC[C@@]21C,inactive
10,O=C(O)CN(CCOCCOCCN(CC(=O)O)CC(=O)O)CC(=O)O,inactive
11,O=C1CC2(CCCC2)CC(=O)N1CCCCN1CCN(c2ncccn2)CC1,inactive
12,Cc1nc2sccn2c(=O)c1CCN1CCC(=C(c2ccc(F)cc2)c2ccc(F)cc2)CC1,inactive
13,COc1ccc2c(c1OC)C(=O)O[C@@H]2[C@H]1c2c(cc3c(c2OC)OCO3)CCN1C,inactive
14,OCCN1CCN(CCCN2c3ccccc3C=Cc3ccccc32)CC1,inactive
15,NCCCNCCSP(=O)(O)O,inactive
16,CN(C(=O)CCCOc1ccc2[nH]c(=O)ccc2c1)C1CCCCC1,inactive
17,CC(=O)Nc1nnc(S(N)(=O)=O)s1,inactive
18,CCCCNC(=O)NS(=O)(=O)c1ccc(C)cc1,inactive
19,CC(C)NCC(O)c1cc(O)cc(O)c1 (stereo not given),inactive
20,CC(C)(Oc1ccc(CCNC(=O)c2ccc(Cl)cc2)cc1)C(=O)O,inactive

row,Compound,Potency
1,NC(N)=N/N=C/c1c(Cl)cccc1Cl,inactive
2,C[N+](C)(C)CCCCCCCCCC[N+](C)(C)C,inactive
3,CN(C)CC/C=C1\c2ccccc2COc2ccccc21,inactive
4,CC(=O)OC(C)C[N+](C)(C)C (stereo not given),inactive
5,CCCN(CCC)CCc1cccc2c1CC(=O)N2,inactive
6,CCCOc1ccccc1-c1nc2n[nH]nc2c(=O)[nH]1,inactive
7,C[N+](C)(C)CCOC(N)=O,inactive
8,CCO/C([O-])=N/c1c[n+](N2CCOCC2)no1,inactive
9,CCn1cc(C(=O)O)c(=O)c2cc3c(cc21)OCO3,inactive
10,c1cnc(N2CCN(Cc3ccc4c(c3)OCO4)CC2)nc1,inactive
11,CCCCNc1ccc(C(=O)OCCN(C)C)cc1,inactive
12,COCC(=O)O[C@]1(CCN(C)CCCc2nc3ccccc3[nH]2)CCc2cc(F)ccc2[C@@H]1C(C)C,inactive
13,C(=C\c1ccccc1)/CN1CCN(C(c2ccccc2)c2ccccc2)CC1,inactive
14,Cc1ccc(=O)n(-c2ccccc2)c1,inactive
15,CC(C)[N+](C)(CCOC(=O)C1c2ccccc2Oc2ccccc21)C(C)C,inactive
16,COCCOC(=O)C1=C(C)NC(C)=C(C(=O)OC(C)C)C1c1cccc([N+](=O)[O-])c1 (stereo not given),inactive
17,c1ccc2c(c1)CCCC2C1=NCCN1 (stereo not given),inactive
18,CCCCCCCC/C=C\CCCCCCCC(=O)NCc1ccc(O)c(OC)c1,inactive
19,CCCNC(C)C(=O)Nc1ccccc1C (stereo not given),inactive
20,CCN(CC)CCNC(=O)c1ccc(NC(C)=O)cc1,inactive

# From PubChem BioAssay (NCATS)
